In PubChem BioAssay (NCI):
“And” between values parts separate entries of the source, which are not always exact repeats. Identical values can stand only once. About 83,000 compounds went through this panel and 20% of them were active in at least one assay; those are over-represented in the sample as a whole.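 Single-concentration screen, 48 h exposure, 96-well plates. Endpoint: percent growth. Below 10 = active.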 The source made the active and inactive calls.

test system: TK-10 renal; test: NCI-60 one-dose screen, 48 h (100 = growth as untreated, 0 = no growth, -100 = all killed); conditions: 10 µM unless noted

| Compound | growth |
| --- | --- |
| CC(=Nc1ccncc1)C(C)=Nc1ccncc1 | -74.8% [100 µM] (active) and -52.5% [100 µM] (active) |
| C=C1CC2(C)CCC(OC(=O)C3(C)OC3C)C(C)(OC(C)=O)C2CC1=C(C)C (centres undefined) | 89.2% [100 µM] (inactive) and 49.5% [100 µM] (inactive) |
| N#Cc1c(N)oc(-c2cccc([N+](=O)[O-])c2)c1C#N | -44.5% [100 µM] (active) and -69.6% [100 µM] (active) |
| CCC/C(Cl)=N/OC(=O)Nc1cccc(F)c1 | -100% [100 µM] (active) |
| Cc1ccc(OC2CC(n3cnc4ncnc(Cl)c43)OC2Oc2ccc(C)cc2)cc1 (centres undefined) | 85% [100 µM] (inactive) and -100% [100 µM] (active) |
| COC(=O)/C(=N\NC(=S)NN)C(C(=O)OC)C(=O)C(=O)Nc1cccc(C(F)(F)F)c1 (centres undefined) | 155% [100 µM] (inactive) and 108% [100 µM] (inactive) |
| C=C1C(=O)OC2/C=C(\CO)CC/C=C(\CO)CC(OC(=O)C(C)C)C12 (centres undefined) | -97% [100 µM] (active) and -96.5% [100 µM] (active) |
| Cc1ccc(NC2=N/C(=C/c3ccccc3)C(Cl)=N2)cc1 | 82.6% [100 µM] (inactive) and -17.1% [100 µM] (active) |
| OCc1ccccc1OC1OC(CO)C(O)C(O)C1O (centres undefined) | 97.4% [100 µM] (inactive) and 97.5% [100 µM] (inactive) |
| COc1cc2c(cc1-c1coc3cc(O)ccc3c1=O)OCO2 | 81.2% [100 µM] (inactive) and 3.05% [100 µM] (active) |
| COc1cc2oc3c(c(=O)c2c(O)c1/C=C/C(C)C)CCC(C)(C)Oc1cc(O)ccc1-3 | 35% [100 µM] (inactive) and -96.5% [100 µM] (active) |
| COC(=O)c1cnn2c1n[n+]([O-])c1ccccc12 | 126% [100 µM] (inactive) and 78.8% [100 µM] (inactive) |
| COc1c(OC)c(OC)c2c(c1OC)c(=O)c1ccccc1n2C | 87.4% [100 µM] (inactive) and 35% [100 µM] (inactive) |
| COc1c(O)ccc(C2=Cc3ccc(O)cc3OC2)c1OC | 1.01% [100 µM] (active) and 9.04% [100 µM] (active) |
| COc1ccc(C)cc1NC(=S)C#N | 112% [100 µM] (inactive) and 36.2% [100 µM] (inactive) |
| C=C(C)C1CC2(C)C(C)CC(OC(=O)/C(C)=C\C)CC2C(OC(=O)/C(C)=C\C)C1O (centres undefined) | 34.6% [100 µM] (inactive) and 71% [100 µM] (inactive) |
| C=C(C)C(=O)OC1CC2(C)OC(=CC2=O)C(C)CC2OC(=O)C(=C)C12 (centres undefined) | -96.8% [100 µM] (active) |
| CC(C)=CCc1cc(C2COc3cc4c(c(O)c3C2=O)C=CC(C)(C)O4)c(O)cc1O (centres undefined) | -14.3% [100 µM] (active) and -100% [100 µM] (active) |
| CCn1c2c(c3ccccc3c1=O)C(=O)c1ccccc1-2 | 73.6% [100 µM] (inactive) and -93.6% [100 µM] (active) |
| C=C1C2CCC3C4(C)CCCC(C)(C(=O)O)C4CCC3(C2)C1OC(=O)/C(C)=C/C (centres undefined) | 27.3% [100 µM] (inactive) and 79.6% [100 µM] (inactive) |

| Compound | growth |
| --- | --- |
| C=C1C(=O)OC2CC(C)C3(O)CCC(=O)C3(C)CC12 (centres undefined) | 39.8% [100 µM] (inactive) and 21.4% [100 µM] (inactive) |
| COc1ccc2cc1Oc1ccc(cc1)C[C@@H]1c3cc(c(OC)cc3CCN1C)Oc1c(OC)c(OC)cc3c1[C@H](C2)N(C)CC3 | 33.5% [100 µM] (inactive) and -100% [100 µM] (active) |
| CC(=O)C1=C(C)N2C(=NC3=C(CCc4ccccc43)C2c2cccc(Br)c2)S1 (centres undefined) | 112% [100 µM] (inactive) and 48.5% [100 µM] (inactive) |
| COc1ccc2cc(CN3CCC(C4CCNCC4)CC3)ccc2c1 | -89.6% [100 µM] (active) and -100% [100 µM] (active) |
| CCOC(=O)COc1cc(-c2ccccc2)nc2cc(F)ccc12 | 95.9% [100 µM] (inactive) and 90.1% [100 µM] (inactive) |
| O=C1NC(N/N=C\C(O)C(O)C(O)C(O)CO)=N/C1=C\c1ccc(Cl)cc1 (centres undefined) | 47.7% [100 µM] (inactive) and -100% [100 µM] (active) |
| CCOc1cc2c(cc1O)C=C[C@@H]1[C@@H]2CC[C@]2(C)[C@@H](O)CC[C@@H]12 | -4.09% [100 µM] (active) and -100% [100 µM] (active) |
| NC(Cc1ccc(S(=O)(=O)O)cc1)C(=O)NC(Cc1ccc(S(=O)(=O)O)cc1)C(=O)NC(Cc1ccc(S(=O)(=O)O)cc1)C(=O)NC(Cc1ccc(S(=O)(=O)O)cc1)C(=O)O (centres undefined) | 102% [100 µM] (inactive) and 111% [100 µM] (inactive) |
| Cc1coc2c1C(OC(=O)C(C)C)C1(C)C(C)CCC(O)C1C2=O (centres undefined) | 87.9% [100 µM] (inactive) and 63.5% [100 µM] (inactive) |
| CNC(=S)c1nnsc1N | 103% [100 µM] (inactive) and 37.1% [100 µM] (inactive) |
| Clc1c(Cl)c(Cl)c2nn(C3CCCO3)nc2c1Cl (centres undefined) | 24.5% [100 µM] (inactive) and -76.8% [100 µM] (active) |
| Cc1cc2nn(C3CCCO3)nc2cc1C (centres undefined) | 81.3% [100 µM] (inactive) and 101% [100 µM] (inactive) |
| N#CC1(C#N)N[C@@H](c2ccsc2)[C@H]2C(=O)N(c3ccccc3)C(=O)[C@H]21 | 55.7% [100 µM] (inactive) and 30.9% [100 µM] (inactive) |
| COc1ccc(/C=C2/NC(=S)N=C2Cl)cc1 | 92.7% [100 µM] (inactive) and -42.1% [100 µM] (active) |
| Clc1ccc(C2NN=C3c4ccccc4OCC32)cc1 (centres undefined) | 7.98% [100 µM] (active) and 5.96% [100 µM] (active) |
| C[N+](C)(CCNC(=O)c1cccc2cc3ccccc3nc12)Cc1ccc([N+](=O)[O-])s1 | 72% [25 µM] (inactive) and 30.2% [25 µM] (inactive) |
| COC(=O)C(C(=O)C(=O)Nc1c(C)cccc1C(C)(C)C)c1nc2ccc(Cl)cc2[nH]c1=O (centres undefined) | 141% [100 µM] (inactive) and 105% [100 µM] (inactive) |
| COc1cc([C@H]2OC[C@H]3[C@@H]2CO[C@@H]3c2cc(OC)c3c(c2)OCO3)cc(OC)c1OC | 33.1% [100 µM] (inactive) and 24.9% [100 µM] (inactive) |
| COc1cc(-c2nc(SC)nc3c2CCc2ccccc2-3)cc(OC)c1OC | 41.4% [100 µM] (inactive) and 11% [100 µM] (inactive) |
